Source: PubChem (several laboratories)
In the library only some 2.5% were active in any assay of this set; here they are far more common.
LGR2 inh = inhibitors of bursicon-induced LGR2 CRE-luciferase signal, primary screen, cell-based, HEK293, CRE-luciferase reporter, bursicon stimulation; bursicon-stimulated, 4 h; inhibition, % at 9.99 µM; hit rate 0.35% among 380,000;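 active = drop in luminescence signal, shown as inhibition above about 50% in the replicate tests, limit read from the data, passing the limit was not always enough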;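 note: agonist challenge used bursicon conditioned medium at about half maximal strength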
TROY NFkB inh = inhibitors of TROY-driven NF-kB signaling, primary screen, Q293 LMP1-TROYcd cells, NF-kB luciferase, uHTS; Q293 LMP1-TROYcd NF-kB luciferase reporter, 4 h; inhibition, % at 10 µM; hit rate 0.98% among 360,000; AID 1347056, 2019;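 active = compounds whose plate-normalised and pattern-corrected inhibition of the luciferase reporter signal at the single screening dose is 50% or more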
EWS-Fli block = EWS/Fli-driven NR0B1 reporter inhibitors, primary screen, A673 cells, NR0B1 luciferase, luminescence, MLPCN library; viability-normalised; inhibition, % at 12.6 µM; hit rate 0.67% among 350,000;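 active = mean inhibition of at least 50% after viability correction, with every replicate also passing that limit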;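 note: firefly luciferase signal divided by Alamar Blue viability fluorescence both relative to DMSO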
EBV LMP1 NFkB = EBV LMP1-driven NF-kappaB luciferase reporter inhibitors, primary screen, cell-based, luminescence, single point; hit rate 0.69% among 350,000; inhibition, % at 12.5 µM; LMP1-induced NF-kappaB luciferase reporter cells; AID 504558, 2011; in the data active = inhibition above about 41%;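 note: 0% = neutral control wells and 100% = reference inhibitor control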
TWEAK-Fn14 inh = inhibitors of TWEAK-Fn14 signaling, primary screen, luciferase reporter cells, uHTS. TWEAK-stimulated Fn14 reporter cells, luciferase luminescence, 8 h. inhibition, % at 10 µM. hit rate 2% among 360,000; in the data active = inhibition above about 50%
An asterisk follows results filed as active; i = inactive; ? = inconclusive; . = no result given.

SMILES	LGR2 inh	TROY NFkB inh	EWS-Fli block	EBV LMP1 NFkB	TWEAK-Fn14 inh
O=[N+]([O-])c1ccc(N=Nc2ccc(O)c3ccccc23)cc1	.	33.5	.	-4.4	69.4*
O=C1C=C(NCCc2cc(Br)c(O)c(Br)c2)C(=O)c2ncccc21	74.0*	38.4	19.1	18.2	93.7*
Cc1cccc(N2CCN(C(=O)C3CCN(S(=O)(=O)c4cccc5nsnc45)CC3)CC2C)c1 (configuration not stated)	.	9.8	.	13.6	56.2*
C/C(=N\NC(=O)c1ccc(CN2CCc3ccccc3C2)cc1)c1ccccc1O	11.3	37.7	22.7	33.8	82.6*
CC(=O)c1ccc(N2CCC(c3cc(-c4ccc(Cl)cc4Cl)n[nH]3)CC2)c([N+](=O)[O-])c1	.	49.5	.	7.7	88.2*
CC1(C(=O)Nc2ccc3c(c2)OCCO3)CCN1C(=O)Cc1ccc(-c2ccccc2)cc1 (configuration not stated)	1.4	46.2	2.3	.	73.6*
COc1cccc(-c2ccc3ncnc(NCc4cccs4)c3c2)c1	11.5	43.9	17.9	3.8	68.8*
COCCOC(=O)N1C(=O)[C@@]2(c3ccccc31)[C@H](C(=O)N1CCc3cc(OC)c(OC)cc3C1)[C@H]1C(=O)O[C@H](c3ccccc3)[C@H](c3ccccc3)N1[C@@H]2c1ccc(O)cc1	.	.	8.5	.	.
C[C@@H]1CN([C@@H](C)CO)S(=O)(=O)c2ccc(-c3cccc(C(=O)N(C)C)c3)cc2O[C@H]1CN(C)C(=O)Cc1ccccn1	-5.8	.	-30.4	.	.
Cc1c(Cl)cccc1NC(=S)N=Nc1c(O)n(CN2CCOCC2)c2ccccc12	.	32.6	.	28.5	104.7*
CCC(C)NC(=O)c1ccc2c(Cl)c3c(nc2c1)CCC3 (configuration not stated)	-65.8	-61.9	-76.7	-8.0	-6.4
CO[C@H]1CN(C)C(=O)c2cc(NS(=O)(=O)c3ccccc3C)ccc2OC[C@@H](C)N(C)C[C@H]1C	1.6	.	-1.3	.	.
C[C@@H]1CN([C@@H](C)CO)C(=O)Cc2cc(NC(=O)CCN3CCOCC3)ccc2O[C@@H]1CN(C)S(=O)(=O)c1ccc(F)cc1	-7.1	.	-5.0	.	.
NC(=S)NN=C1c2cc(OCCN3CCOCC3)ccc2-c2ccc(OCCN3CCOCC3)cc21	104.2*	75.1*	63.9*	-5.4	6.5
CN(NS(=O)(=O)c1ccc(Br)cc1)c1nc(C(F)(F)F)nc2ccccc12	7.6	58.3*	10.5	6.5	18.0
CC(C)CCN1C(=O)c2ccc(C(=O)Nc3cc(C(=O)O)cc(C(=O)O)c3)cc2C1=O	6.9	-15.0	4.7	-1.2	-1.7
CC(C)CC1NC(=O)N(Cc2nc3ccccc3s2)C1=O (configuration not stated)	-37.3	-0.2	6.7	-6.5	72.3*
CN(C)c1ccc2c(c1)[C@@H]1C[C@@H](CC(=O)NCc3ccc(-c4ccccc4)cc3)O[C@H](CO)[C@@H]1O2	-16.5	.	16.6	.	.
Cc1ccc(S(=O)(=O)Nc2cccc(-c3ccc4nncn4n3)c2)cc1	2.8	13.6	57.0*	-8.1	4.7
Cc1ccc(-n2ncc3c(N4CCN(c5ccccc5)CC4)ncnc32)c(C)c1	?	50.2*	.	12.3	87.4*
CC(C)OC(=O)N(C)C[C@H]1OCc2ccccc2-c2ccccc2C(=O)N([C@H](C)CO)C[C@H]1C	-7.8	.	-5.0	.	.
Cn1c(C(=O)Nc2ccc3c(c2)OCCO3)cc2c(=O)n(C)c3ccccc3c21	2.4	21.7	-3.4	-41.4	64.9*
Cc1cccc(S(=O)(=O)N2CCCc3ccccc32)c1	6.9	-1.9	10.5	48.0*	6.9
Cc1ccsc1CNc1ncnc2ccc(-c3c(C)noc3C)cc12	4.1	44.0	36.5	11.7	81.0*
O=C(CCC(=O)NNC(=O)Nc1ccc(Cl)cc1)NCc1ccccc1	-1.6	4.0	4.7	-2.6	3.0
SMILES	LGR2 inh	TROY NFkB inh	EWS-Fli block	EBV LMP1 NFkB	TWEAK-Fn14 inh
COc1ccc2c(c1)CCc1cc(C(=O)N3CCN(c4ccc(N5CCOCC5)nn4)CC3)sc1-2	.	56.1*	.	14.0	44.9
CC(C)NC(=O)N(C)C[C@@H]1Oc2ccc(NC(=O)CCCCCC(=O)Nc3ccccc3N)cc2CC(=O)N([C@@H](C)CO)C[C@H]1C	-28.1	.	0.2	.	.
Cc1ccc2nc3n(c(=O)c2c1)-c1cc2ccccc2cc1C(=O)NC3Cc1ccc(O)cc1 (configuration not stated)	6.9	34.4	62.1*	12.1	25.8
C[C@H]1CN([C@@H](C)CO)C(=O)Cc2cc(NS(=O)(=O)c3ccc(Cl)cc3)ccc2O[C@@H]1CN(C)S(C)(=O)=O	-3.5	.	7.2	.	.
C[C@H](CO)N1C[C@H](C)[C@@H](CN(C)Cc2ccccc2)Oc2ccc(NC(=O)C3CCCCC3)cc2CC1=O	-6.6	.	6.0	.	.
COc1ccccc1NC(=O)c1ccc(NC(=O)c2cc3c(s2)CCC3)cc1	13.8	30.7	.	11.4	58.7*
COc1ccc2c3c(n(C)c2c1)[C@@H](CO)NCC31CCN(S(=O)(=O)c2ccc(C)cc2)CC1	-4.7	.	-10.9	.	.
CNC(=O)C[C@H]1CC[C@@H]2[C@H](COc3ccc(NC(=O)Nc4ccc(Cl)cc4)cc3C(=O)N2C)O1	22.2	.	-12.7	.	.
Cc1noc(C)c1NC(=O)Nc1cccc2c1O[C@H](CN(C)Cc1ccncc1)[C@@H](C)CN([C@H](C)CO)C2=O	-10.3	.	.	.	.
Cc1ccc(S(=O)c2snnc2C)cc1 (configuration not stated)	-10.0	-11.7	19.9	-1.0	7.4
Cc1cnc(NC(=O)C2CC(=O)N(c3cccc(Cl)c3)C2)s1 (configuration not stated)	79.1*	15.4	.	i	43.2
COc1cccc(NC(=O)C[C@H]2CC[C@H]3[C@@H](COc4ccc(NC(=O)C5CCOCC5)cc4C(=O)N3C)O2)c1	0.9	.	-16.9	.	.
CCOCCCNc1ncnc2c1[nH]c1ccccc12	.	.	.	28.5	42.5
CN1C(=O)c2cc(NC(=O)c3cccc(F)c3)ccc2OC[C@@H]2O[C@@H](CC(=O)NC3CCC3)CC[C@H]21	-2.9	.	-11.9	.	.
O=C(c1ccccn1)N1C[C@H]2[C@@H](c3ccccc31)[C@@H](CO)N2C(=O)C1CCCC1	0.4	.	-1.8	.	.
CCCNC(=O)c1nnsc1S(=O)(=O)c1ccc(Cl)cc1	96.2*	73.0*	13.0	?	70.1*
CCCCOC(=O)C1=C(C)NC(=O)NC1c1ccc(OC)cc1 (configuration not stated)	18.7	7.5	11.5	-7.0	-9.2
CC(C)NCC(O)COc1cccc2ccccc12 (configuration not stated)	-7.5	-1.6	3.5	51.8*	-25.3
CC(=O)N1[C@@H]2c3ccc(C4=CCCCC4)c(=O)n3C[C@H]1[C@H](CO)[C@H]2C(=O)NCc1cc(F)cc(F)c1	14.6	.	-1.6	.	.
CCCCC[C@@H](/C=C/C1C(=O)C=C[C@H]1C/C=C\CCCC(=O)OC)OC(C)=O (some centres not stated)	32.0	29.7	27.8	18.0	90.7*
